# According to ChEMBL document CHEMBL3433997, “St. Jude Leishmania screening dataset” (2016):
# What was measured:
# Format in all cases: functional
# [1] = target: Solute carrier family 2, facilitated glucose transporter member 1 (Homo sapiens) (UniProt P11166); test: ST_JUDE_LEISH: Cytotoxicity at 2uM final concentration against transgenic Leishmania Mexicana promastigotes LmGLUT1 that are glucose transport deficient and complemented with the human glucose transporter GLUT1. Activity is measured by DNA content using SYBR green in vitro
# Chain of Solute carrier family 2, facilitated glucose transporter member 1 (Homo sapiens) (P11166 whole entry): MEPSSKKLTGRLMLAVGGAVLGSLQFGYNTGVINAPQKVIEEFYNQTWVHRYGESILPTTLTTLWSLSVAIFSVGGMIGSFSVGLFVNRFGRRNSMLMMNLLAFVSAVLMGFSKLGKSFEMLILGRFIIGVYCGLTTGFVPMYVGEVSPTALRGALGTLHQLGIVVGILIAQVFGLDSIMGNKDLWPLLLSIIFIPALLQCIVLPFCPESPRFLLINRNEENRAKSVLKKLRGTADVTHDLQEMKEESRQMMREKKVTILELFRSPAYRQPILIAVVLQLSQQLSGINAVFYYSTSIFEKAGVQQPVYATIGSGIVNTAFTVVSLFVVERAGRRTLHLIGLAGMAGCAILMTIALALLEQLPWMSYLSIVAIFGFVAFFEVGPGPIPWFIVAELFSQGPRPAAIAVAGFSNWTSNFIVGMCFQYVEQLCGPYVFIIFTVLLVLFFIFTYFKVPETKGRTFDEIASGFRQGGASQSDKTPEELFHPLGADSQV
# [2] = target: Hexose transporter 1 (Plasmodium falciparum) (UniProt O97467); test: ST_JUDE_LEISH: Cytotoxicity at 2uM final concentration against transgenic Leishmania Mexicana promastigotes LmPfHT that are glucose transport deficient and complemented with the Plasmodium falciparum hexose transporter. Activity is measured by DNA content using SYBR green in vitro
# [3] = target: Glucose transporter (Leishmania mexicana) (UniProt O61059); test: ST_JUDE_LEISH: Cytotoxicity at 2uM final concentration against transgenic Leishmania Mexicana promastigotes LmGT2 that are glucose transport deficient and complemented with the L. Mexicana glucose transporter 2. Activity is measured by DNA content using SYBR green in vitro
Compound,inhibition [1] [%],inhibition [2] [%],inhibition [3] [%]
NC(=O)C1CCN(Cc2cccc(-c3cccc(-c4nc5cc(F)ccc5[nH]4)c3)c2)CC1,-0.94,1.68,1.45
CC(C)CNCc1ccc(OCc2cccc(COc3ccc(CNCC(C)C)cc3I)c2)c(I)c1,2.2,1.42,2.23
Cc1[nH]c(C)c(-c2ccc(-c3ccc(Cl)cc3)nc2)c(=O)c1Br,-0.04,-0.24,-1.28
Cc1cc(C2CCN(CCCCNC(=O)c3ccc(-c4ccc(C(F)(F)F)cc4)cc3)CC2)c(C)cc1OCCO,5.21,5.28,2.63
Cc1ccc(-c2noc(=O)n2CC(=O)Nc2ccccc2-c2ccccc2)cc1,0.59,0.52,-0.17
CC(=O)Nc1ccc(CN2Cc3ccc(NC(=O)Nc4ccc(Oc5ccccc5)cc4)cc3C2)s1,1.61,-0.21,1.94
NC(=O)c1ccc(NC(=O)CN(Cc2ccc(Cl)cc2)S(=O)(=O)c2ccccc2)cc1,7.52,5.01,7.46
CN(C)CCOc1ccc(N2CCN(CCCCNC(=O)c3ccc(NC(=O)c4ccc(Cl)cc4)cc3)CC2)cc1,0.54,0.36,3.48
CCCCC(CC)C(=O)C(NC(=O)[C@H](CSC(c1ccccc1)(c1ccccc1)c1ccccc1)NC(=O)OC(C)(C)C)C(=O)OC (stereo partly specified),3.84,3.76,3.51
c1ccc(CNc2cc(-c3ccccn3)nc(-c3ccccn3)n2)cc1,24.5,4.72,8.35
O=C(NCC1CC1)C1CCN(C(c2ccccc2)c2cc(F)cc(F)c2)CC1 (stereo unspecified),3.61,3.92,-1.03
CCCCOc1ccc(CNCCCCCCNCc2ccc(OCCCC)c3ccccc23)c2ccccc12,104,102,103
c1ccc2[nH]c(-c3ccc(-c4ccc(CN5CCN(CCN6CCOCC6)CC5)cc4)cc3)nc2c1,11.2,12.4,4.36
COc1cc(OCCCN(C)Cc2ccc(OC)c(OC)c2)ccc1NC(=O)c1cccc2c(O)c3cccc(F)c3nc12,2.95,2.52,0.63
N#Cc1ccc2c(c1)CCN(CCC1CCC(NC(=O)/C=C/c3ccc4ccccc4c3)CC1)CC2 (stereo unspecified),-0.35,-1.71,-1.14
O=C(Nc1cccc(CN2CCCN(Cc3cccnc3)CC2)c1)c1cc2ccccc2s1,4.38,4.77,-1.53

Compound,inhibition [1] [%],inhibition [2] [%],inhibition [3] [%]
CN(C)c1ccc(CN2CCC(NC(=O)c3ccc(-c4cccc(F)c4)s3)CC2)cc1,4.53,5.36,1.82
O=C(Nc1cccc(-c2nn3ccccc3c2-c2ccnc(Nc3cccc(C(F)(F)F)c3)n2)c1)c1c(F)cccc1F,0.32,1.06,0.07
COc1ccccc1Cc1c(C)nc2nc(N)nc(N)c2c1C,6.33,4.07,7.13
COc1ccc(Br)cc1/C=C/C(=O)Nc1ccc(C2CCCN(C)C2)cc1 (stereo unspecified),3.89,2.73,5.71
O=C(CNC(=O)c1ccc(O)cc1)Nc1cccc(-c2cccc(-c3nc4cc(C(F)(F)F)ccc4[nH]3)c2)c1,3.81,4.39,2.15
O=C(Cn1c(CCc2cccc(F)c2F)nc(=O)c2ccccc21)N(CCN1CCCCC1)Cc1ccc(-c2ccc(C(F)(F)F)cc2)cc1,6.02,4.32,4.32
Cc1cccc(N2CCN(C3CCC(NC(=O)c4cc5ccccc5[nH]4)CC3)CC2)c1C (stereo unspecified),2.31,1.82,1.43
CCCCCCCn1c(=N)n(CC(O)c2ccc(Cl)c(Cl)c2)c2ccccc21 (stereo unspecified),8.14,7.92,13.2
COc1ccc(-c2csc3ncnc(Cl)c23)cc1OC,3.91,3.53,-0.23
COc1ccc(-c2cncc(-c3ccc(OC)c(OC)c3)n2)cc1OC,2.76,2.56,3.88
CCC(C)c1ccc(NC(=O)Nc2ccc(Cn3ncc(N4CCCNCC4)c(Cl)c3=O)cc2)cc1 (stereo unspecified),3.78,4.71,-0.01
O=C(CCCCCNC(=O)c1ccc(O)c(-c2ccc(Cl)c(Cl)c2)c1)NCc1cccc(C(F)(F)F)c1,-1.4,-1.74,-4.05
CCOc1cc(C(=O)Nc2cccnc2)ccc1-c1nc2cc(Cl)c(Cl)cc2[nH]1,1.75,0.16,-0.85
CC(C)(CNCc1ccc(C(F)(F)F)cc1)c1nc(-c2ccnc(N)n2)c(-c2ccc(Cl)c(O)c2)[nH]1,1.5,0.51,2.94
Cc1cccc(CNc2nc(C)cc(NCCC(=O)NCCOc3ccccc3)n2)c1,6.22,3.29,-0.13
CCN(CC)CCNc1nccc(N(C)c2ccc(NC(=O)Nc3cc(C(F)(F)F)ccc3F)cc2)n1,5.98,2.93,0.26
